# Hits are enriched below; roughly 5.4% of the tested compounds scored in any of these assays.
# GASC-1 inh = human JMJD2C demethylase inhibition; GST-JMJD2C(1-420) H3K9me3 demethylation, DELFIA europium; inhibition, % at 2.35 µM; 330,000 compounds, 0.069% hits; AID 2099;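 active = more than half of a compound's replicate wells show inhibition beyond 50%, single wells judged on their own value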;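 also: signal counts dimethyl H3K9 product captured on neutravidin plate; 0% = median of DMSO wells and 100% = 0.3 times that DMSO median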
# ALR H2O2 inh = human ALR oxidase inhibition via reduced H2O2; inhibition, % (no concentration beside the values); purified ALR, DTT oxidation, H2O2 HRP-luminol luminescence; P55789; AID 485317; 290,000 compounds, 3.8% hits;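 active = mean replicate inhibition above about 79%, with every replicate also reaching it, limit read from the data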
# Target sequence (P55789 whole entry, looked up): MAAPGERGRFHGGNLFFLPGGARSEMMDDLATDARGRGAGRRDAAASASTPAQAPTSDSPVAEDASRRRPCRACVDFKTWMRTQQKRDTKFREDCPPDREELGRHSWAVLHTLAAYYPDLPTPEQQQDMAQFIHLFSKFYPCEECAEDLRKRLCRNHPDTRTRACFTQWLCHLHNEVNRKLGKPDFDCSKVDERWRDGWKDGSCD
# Granule exo inh = blocks lytic granule exocytosis; AID 651702; TALL-104 LAMP-1 surface exposure, flow cytometry; cells stimulated with thapsigargin and PMA; 360,000 compounds, 0.66% hits; inhibition, % at 10 µM;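 active = inhibition above about 55%, limit read from the data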
# SMARCA2 act = increases SMARCA2 function in MMTV reporter cells | MG213 cells, MMTV-luciferase reporter, dexamethasone, overnight | activation, % at 9.1 µM | 370,000 compounds, 1% hits; in the data active = activation above about 7.8%;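 also: 0% = vehicle wells and 100% = reference activator wells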
# PfM18AAP inh = blocks P. falciparum M18 aspartyl aminopeptidase. recombinant PfM18AAP, H-Glu-NHMec fluorogenic cleavage. inhibition, % at 7.35 µM. 290,000 compounds, 1.2% hits;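 active = inhibition above the campaign mean inhibition over all tested compounds plus 3 SD, cut at about 28% in these data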;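 also: 0% = plate median of test compound wells and 100% = 2 mM ZnCl2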
# beta cell repl = inducers of beta-cell replication in MIN6 cells | MIN6 cells proliferation, ATPlite luminescence, 48 h; cells starved in 0.2% serum; 100% = growth in 10% serum | proliferation, % at 10 µM | 330,000 compounds, 0.29% hits | AID 2380;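 active = compounds whose signal lies at least 3.5 SD above the mean of all wells on their plate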;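 also: 0% = DMSO-treated cells in low-serum medium and 100% = 10% serum control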
# SMARCA2 act conf = confirmation of SMARCA2 (BRM) function activators | shares compounds with SMARCA2 act | MG213 cells, MMTV-luciferase with dexamethasone, luminescence, overnight; MG213 cells expressing E1A, Rb sequestered; DMSO wells 0%, reference activator 100% | activation, % at 9.1 µM | 3,500 compounds, 30% hits | AID 652260;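 active = activation above its plate's cutoff, the mean activation of tested wells plus 3 SD, cut at about 7.9% in these data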
# GAL4-VP16 Luc = counter-screen for SMARCA2 activators: GAL4-VP16 luciferase reporter activation. shares compounds with SMARCA2 act. activation, % at 9.1 µM. 3,500 compounds, 41% hits. HEK293 GAL4-VP16 pG5luc reporter, luciferase luminescence; scaled: DMSO wells 0%, SAHA wells 100%;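 active = activation above the solvent-only control well mean plus 3 SD, averaged across control plates, cut at about 5.2% in these data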
# Active calls of the source: *; . = no result shown.
SMILES,GASC-1 inh,ALR H2O2 inh,Granule exo inh,SMARCA2 act,PfM18AAP inh,beta cell repl,SMARCA2 act conf,GAL4-VP16 Luc
Cc1ccc(-n2ncc3c2ncn2c(C)nnc32)cc1C,-0.9,-7.0,-0.5,9.0*,-4.1,0.5,5.7,10.4*
O=C(O)c1ccccc1C(=O)Nc1nccs1,-1.6,-14.0,1.7,-5.1,-5.2,-0.5,.,.
O=C(COC(=O)c1ccccc1NS(=O)(=O)c1cccs1)NCC12CC3CC(CC(C3)C1)C2,-8.9,-6.2,-0.4,8.9*,-0.8,-5.7,-0.9,1.2
COc1ccccc1N1C(=O)CC(Sc2nc(C)cc(C)n2)C1=O (stereo unspecified),8.2,0.5,-0.6,2.4,0.6,3.5,.,.
COCC(=O)Nc1c(C(=O)Nc2cccc(OC)c2)oc2ccccc12,7.9,-7.6,-4.9,10.0*,-3.9,0.4,12.1*,6.2*
O=C(NC(=S)Nc1ccc(Br)cn1)c1cccnc1,1.4,-3.9,4.2,8.3*,-9.0,-3.4,9.8*,0.4
Cc1cccc(/C(N)=N/OC(=O)c2ccoc2C)c1,-1.4,3.0,-0.1,8.1*,-1.5,-3.5,13.0*,12.9*
Cc1cc2oc3cc(NCCC4CCCN4C)ccc3c(=O)c2cc1C (stereo unspecified),17.7,90.8*,-3.8,8.8*,.,-7.9,21.4*,8.7*
CCOC(=O)C1(C)CCCN(C(=O)c2cc(C#N)cs2)C1 (stereo unspecified),.,.,-4.6,-1.2,.,.,.,.
O=c1oc(-c2ccc(O)c(O)c2)cc2cc(O)cc(O)c12,.,.,2.5,11.0*,.,-1.8,12.0*,8.3*
O=C(Nc1ccccc1F)c1coc(=O)c(Br)c1,-6.5,-1.9,4.6,1.2,5.2,-4.4,.,.
C#CCNC(=O)C[C@H]1C(=O)N(CC=C)C2=CCCC[C@@]21C(=O)OCC,.,.,.,-1.2,.,.,.,.
CCOC(=O)N/C(N)=N/c1nc2ccccc2s1,-6.7,-3.8,11.3,9.9*,3.0,-3.9,8.4*,13.5*
COCCNC(=O)C1CCCN(C(=O)c2ccc(SC(F)(F)F)cc2)CC1 (stereo unspecified),.,.,-6.7,-2.6,.,.,.,.
Cc1ccc(NC(=O)/C(=C\c2ccc([N+](=O)[O-])cc2)NC(=O)c2ccccc2)cc1,10.6,2.2,-0.3,-3.4,-2.4,-4.2,.,.
CCN(CC)c1ccc(NC(=O)CSc2nc3ccccc3c(=O)n2-c2ccc(C)cc2)cc1,.,.,.,-5.2,.,.,.,.
CC(=O)Nc1ccc2nc(-c3cccn3C)[nH]c2c1,-3.0,7.7,-6.3,4.1,-1.8,2.5,.,.
CC(C)(C)c1ccc(C#C[C@@H]2C=C[C@@H](O)[C@@H](CO)O2)cc1,.,.,.,-4.7,.,.,.,.
COC(=O)Cc1nnn2c1[C@H](C)[C@H](c1ccccc1Br)OC[C@@H]2c1ccccc1,.,.,.,-3.1,.,.,.,.
CN1CCCC1(C)C(=O)Nc1ccc(-n2cccc2)cc1 (stereo unspecified),.,.,-0.6,8.2*,.,.,4.4,3.5
Cc1cnc(C(=O)Nc2nnc(C3CC3)s2)cn1,4.7,-8.2,-2.2,8.8*,3.0,-0.3,-0.8,2.1
COC(=O)C1=C(C)N(Cc2ccc(C(F)(F)F)cc2)C(=NCc2ccc3c(c2)OCO3)NC1c1ccccc1 (stereo unspecified),.,.,.,-8.2,.,.,.,.
CC(C)CCNC(=O)C(=O)Nc1ccccc1,4.3,-9.9,1.2,9.1*,5.3,0.1,6.4,7.2*
CC(O)(c1ccccc1)C(C(c1ccccc1)N1CCOCC1)N1CCOCC1 (stereo unspecified),.,.,0.1,2.4,.,.,.,.
Cc1ccc(OCc2cc(C(=O)N3CCN(c4ccccc4)CC3)no2)cc1C,-1.7,-4.4,0.9,13.4*,0.5,-1.6,5.5,6.4*

# High-throughput results as filed in PubChem.
